# Source: the supplement of paper PMC12494721
# Structures can show the parent of a compound that is named as a salt.
# Assays:
# Conditions in all cases: incubation time: 27 h, anaerobic, 37 °C;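 for the amine columns active = adjusted P below 0.05 in both replicates with a change the same way and a mean fold change under 0.8 or over 1.25; inactive = the rest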
# [1] = test system: Clostridium sporogenes DSM 1664; test: growth (OD595) fold change vs plate DMSO controls (fold change (ratio)); higher = more growth
# Summary of the method: (§1)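 The measure reported is growth, taken as fold change against the median of DMSO controls on the same plate. Anaerobic mGAM cultures in 96-well plates (27 h, 37 °C) were read at 595 nm, blank-subtracted, corrected for compound background using 20 µM compound solutions in water, and multiplied by a calibration factor of 5 to give OD. Any fold change above 1.5 became NA, and 2 biological replicates were averaged.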
# Escherichia coli IAI1 [2] = test: as above
# Summary of the method: as §1
# [3] = test system: Klebsiella aerogenes DSM 30053; test: as above
# Summary of the method: as §1
# [4] = test system: Ruminococcus gnavus DSM 108212; test: as above
# Summary of the method: as §1
# [5] = test system: Klebsiella aerogenes DSM 30053; test: fold change of Histamine concentration vs plate DMSO controls (fold change (ratio)); higher = more amine produced, active = hit call of the paper (significant change in both replicates, either direction)
# Summary of the method: (§2)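 Each value is the fold change relative to DMSO-only wells on the same plate. Four gut bacterial strains were grown anaerobically in mGAM at 37 °C for 27 h in 80 µL wells, starting at OD 0.1 before a 1:1 dilution, with compounds at 20 µM final (sweeteners 50 µM). Whole cultures were extracted with cold acetonitrile/methanol containing 0.1% formic acid, centrifuged, and amines were quantified by LC–triple-quadrupole MS (dynamic MRM) against external calibration curves with within-batch drift correction. Values are means of 2 biological replicates.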
# [6] = test system: Clostridium sporogenes DSM 1664; test: fold change of Tryptamine concentration vs plate DMSO controls (fold change (ratio)); higher = more amine produced, active = hit call of the paper (significant change in both replicates, either direction)
# Summary of the method: as §2
# [7] = test system: Ruminococcus gnavus DSM 108212; test: as above
# Summary of the method: as §2
# Escherichia coli IAI1 [8] = test: fold change of Putrescine concentration vs plate DMSO controls (fold change (ratio)); higher = more amine produced, active = hit call of the paper (significant change in both replicates, either direction)
# Summary of the method: as §2
# [9] = test system: Klebsiella aerogenes DSM 30053; test: as above
# Summary of the method: as §2
# Escherichia coli IAI1 [10] = test: fold change of Cadaverine concentration vs plate DMSO controls (fold change (ratio)); higher = more amine produced, active = hit call of the paper (significant change in both replicates, either direction)
# Summary of the method: as §2
# [11] = test system: Klebsiella aerogenes DSM 30053; test: as above
# Summary of the method: as §2
# [12] = test system: Ruminococcus gnavus DSM 108212; test: fold change of 2-Phenylethylamine concentration vs plate DMSO controls (fold change (ratio)); higher = more amine produced, active = hit call of the paper (significant change in both replicates, either direction)
# Summary of the method: as §2
SMILES,growth [1],growth (Escherichia coli IAI1 [2]),growth [3],growth [4],fold change of Histamine concentration [5],fold change of Tryptamine concentration [6],fold change of Tryptamine concentration [7],fold change of Putrescine concentration (Escherichia coli IAI1 [8]),fold change of Putrescine concentration [9],fold change of Cadaverine concentration (Escherichia coli IAI1 [10]),fold change of Cadaverine concentration [11],fold change of 2-Phenylethylamine concentration [12]
CCCCC1C(=O)N(c2ccccc2)N(c2ccc(O)cc2)C1=O (stereo not given) [Oxyphenbutazone] (20 µM),1.01,1,1.2,1.09,0.888 (inactive),1.3 (inactive),1.14 (inactive),1.21 (inactive),0.877 (inactive),0.973 (inactive),1.14 (inactive),1.23 (inactive)
C[C@H]1[C@H](OC(=O)CCC(=O)O)O[C@@H]2O[C@@]3(C)CC[C@H]4[C@H](C)CC[C@@H]1[C@@]24OO3 [Artesunate] (20 µM),1.08,1.01,1.03,0.931,1.04 (inactive),1.05 (inactive),0.879 (inactive),0.992 (inactive),1.01 (inactive),0.99 (inactive),0.982 (inactive),0.834 (inactive)
O=C(O)c1cc(=O)c2ccccc2o1 [Chromocarb] (20 µM),0.945,0.984,0.99,0.957,1.02 (inactive),1.01 (inactive),0.989 (inactive),1.01 (inactive),0.998 (inactive),0.983 (inactive),0.979 (inactive),0.974 (inactive)
"c1ccc(CNc2ncnc3nc[nH]c23)cc1 [Aminopurine, 6-benzyl] (20 µM)",1.09,0.978,0.971,0.966,1.06 (inactive),0.971 (inactive),0.932 (inactive),1.03 (inactive),1.02 (inactive),1.02 (inactive),1 (inactive),0.856 (inactive)
NCc1ccc(S(N)(=O)=O)cc1 [Mafenide hydrochloride] (20 µM),1.13,1,1.04,0.971,1.08 (inactive),0.888 (inactive),0.773 (inactive),1 (inactive),1.02 (inactive),1.04 (inactive),0.987 (inactive),0.755 (inactive)
OCCOCCN1CCN(C2=Nc3ccccc3Sc3ccccc32)CC1 [Quetiapine hemifumarate] (20 µM),0.966,1.13,1.07,0.982,0.894 (inactive),1 (inactive),1.01 (inactive),1.09 (inactive),0.978 (inactive),0.892 (inactive),1.03 (inactive),0.991 (inactive)
C[C@H](N[C@@H](CCc1ccccc1)C(=O)O)C(=O)N1CCC[C@H]1C(=O)O [Enalaprilat dihydrate] (20 µM),0.89,0.971,0.996,1.16,1.04 (inactive),0.967 (inactive),1.04 (inactive),1 (inactive),1.01 (inactive),1.08 (inactive),0.991 (inactive),1.04 (inactive)
CCCC1C(=O)N2C(N(C)C)=Nc3ccc(C)cc3N2C1=O (stereo not given) [Azapropazone] (20 µM),1.1,1,0.964,1.01,1.08 (inactive),1.09 (inactive),0.961 (inactive),0.996 (inactive),1 (inactive),0.997 (inactive),0.978 (inactive),0.91 (inactive)
CCC[C@@H]1C[C@@H](C(=O)N[C@@H]([C@H]2O[C@H](SC)[C@H](OP(=O)(O)O)[C@@H](O)[C@H]2O)[C@H](C)Cl)N(C)C1 [Clindamycin Phosphate] (20 µM),0.836,1.04,0.998,0.709,1.01 (inactive),0.917 (inactive),0.844 (inactive),1.02 (inactive),1.01 (inactive),0.987 (inactive),0.999 (inactive),0.86 (inactive)
CCN1CCC[C@H]1CNC(=O)c1c(O)c(Cl)cc(Cl)c1OC [Raclopride] (20 µM),1.03,1.25,0.996,0.999,0.961 (inactive),1.06 (inactive),1 (inactive),1.19 (inactive),0.97 (inactive),0.944 (inactive),0.983 (inactive),0.991 (inactive)
CO/N=C(\C(=O)N[C@@H]1C(=O)N2C(C(=O)[O-])=C(C[n+]3ccn4ncccc43)CS[C@H]12)c1nsc(N)n1 [Cefozopran hydrochloride] (20 µM),0,0.102,0.153,0.0221,1.35 (active),0.0264 (active),0.0903 (active),2.2 (active),0.898 (inactive),2 (active),1.05 (inactive),0.0687 (active)
CC(COc1ccccc1)N(CCCl)Cc1ccccc1 (stereo not given) [Phenoxybenzamine hydrochloride] (20 µM),0.887,1.03,1.01,1.02,1.02 (inactive),1 (inactive),1.01 (inactive),1.02 (inactive),1.02 (inactive),0.963 (inactive),0.985 (inactive),1.05 (inactive)
CC(C)[N+](C)(CCOC(=O)C1c2ccccc2Oc2ccccc21)C(C)C [Propantheline bromide] (20 µM),1.03,0.986,1,0.994,1 (inactive),0.971 (inactive),0.96 (inactive),1.02 (inactive),0.992 (inactive),1.01 (inactive),0.996 (inactive),0.963 (inactive)
CCCCc1cc2ccccc2c(OCCN(C)C)n1 [Dimethisoquin hydrochloride] (20 µM),0.969,1.01,1.1,0.962,0.872 (inactive),0.946 (inactive),0.91 (inactive),1.07 (inactive),0.983 (inactive),1.06 (inactive),0.994 (inactive),0.96 (inactive)
CC(C)Cc1ccc(C(C)C(=O)OCc2ccccn2)cc1 (stereo not given) [Ibuprofen Piconol] (20 µM),0.967,1,0.98,1.13,1.01 (inactive),1.01 (inactive),1.1 (inactive),1 (inactive),1.01 (inactive),0.983 (inactive),0.996 (inactive),1.15 (inactive)
CCN1CC(CCN2CCOCC2)C(c2ccccc2)(c2ccccc2)C1=O (stereo not given) [Doxapram hydrochloride] (20 µM),1.01,0.969,0.996,0.884,0.932 (inactive),1.09 (inactive),1.07 (inactive),0.977 (inactive),0.978 (inactive),1.01 (inactive),1.02 (inactive),1.08 (inactive)
CN1[C@@H]2CC[C@H]1C[C@@H](OC(=O)c1c[nH]c3ccccc13)C2 [Tropisetron hydrochloride] (20 µM),1.14,1,1.14,1.08,0.94 (inactive),1.01 (inactive),1.02 (inactive),0.982 (inactive),0.952 (inactive),0.994 (inactive),1.01 (inactive),0.957 (inactive)
CCCc1cc(C(N)=S)ccn1 [Prothionamide] (20 µM),1.09,1.15,0.999,0.999,1.01 (inactive),0.998 (inactive),0.977 (inactive),1.18 (inactive),0.982 (inactive),1.01 (inactive),0.999 (inactive),0.946 (inactive)
Nc1nc(=O)[nH]cc1F [Flucytosine] (20 µM),1.01,0.897,0.986,1.03,1.07 (inactive),0.924 (inactive),0.987 (inactive),0.875 (inactive),1.02 (inactive),0.968 (inactive),0.979 (inactive),1.01 (inactive)
OC[C@H]1O[C@@H](n2cnc3cncnc32)[C@H](O)[C@@H]1O [Nebularine] (20 µM),0.985,0.971,1.01,0.831,0.982 (inactive),0.874 (inactive),0.943 (inactive),0.795 (inactive),1.01 (inactive),0.943 (inactive),0.998 (inactive),0.946 (inactive)
CN1C(=O)CC(c2ccccc2)C1=O (stereo not given) [Phensuximide] (20 µM),0.976,1.28,0.996,1.05,1.04 (inactive),1.03 (inactive),1.03 (inactive),1.21 (inactive),1.01 (inactive),1.01 (inactive),0.989 (inactive),1.02 (inactive)
CCC[C@H](N[C@@H](C)C(=O)N1[C@H](C(=O)O)C[C@@H]2CCCC[C@@H]21)C(=O)OCC [Perindopril] (20 µM),0.997,1,1.05,1.21,0.997 (inactive),0.965 (inactive),1.02 (inactive),0.914 (inactive),1.03 (inactive),0.993 (inactive),1.01 (inactive),0.995 (inactive)
CC(=O)[C@H]1CC[C@H]2[C@@H]3C[C@H](C)C4=CC(=O)CC[C@]4(C)[C@H]3[C@@H](O)C[C@]12C [Medrysone] (20 µM),1.08,1.03,1.05,1.03,1.02 (inactive),1.03 (inactive),1.01 (inactive),0.978 (inactive),1 (inactive),1.02 (inactive),0.996 (inactive),1.01 (inactive)
CN1CCN(c2c(F)cc3c(=O)c(C(=O)O)cn4c3c2SCC4)CC1 [Rufloxacin] (20 µM),0.0133,0.0641,0.299,0.953,0.201 (active),0.0518 (active),0.901 (inactive),0.875 (inactive),1.18 (inactive),0.26 (active),0.997 (inactive),0.952 (inactive)
COC(=O)C1=C(C#N)NC(C)=C(C(=O)OC(C)C)C1c1cccc([N+](=O)[O-])c1 (stereo not given) [Nilvadipine] (20 µM),1.01,1.18,0.953,0.932,0.971 (inactive),1.1 (inactive),1.24 (inactive),1.15 (inactive),0.936 (inactive),1.03 (inactive),1.02 (inactive),1.44 (active)
